Source: PubChem BioAssay (NCI)
Values joined by “and” are separate entries in the source; they are usually repeats but may differ in a detail not shown here. Equal values may be shown once. About 79,000 compounds went through this panel and 15% of them were active in at least one assay; those are over-represented in the sample as a whole. Where a structure was tested more than once in an assay, its records may differ in their call. Active and inactive are the calls of the source. Cut-off read from the data, not from the text of the source: active = growth inhibition above about 70%; inactive = the rest.

Tests used:
[1] = NCI Yeast Anticancer Drug Screen. Data for the rad50 strain (AID 155);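 note: 0% = growth of vehicle-only cultures of the same strain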; settings: S. cerevisiae rad50 strain growth inhibition, stronger effect = higher value
Summary of the method: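 Compounds were tested on a yeast strain with an engineered DNA damage repair alteration; the reported value is growth inhibition normalised to vehicle treatment.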

[2] = NCI Yeast Anticancer Drug Screen. Data for the mec2-1 strain (AID 157); settings: S. cerevisiae mec2-1 strain, stronger effect = higher value
Summary of the method: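 Readout is yeast growth inhibition, normalised to vehicle-treated controls, in the mec2-1 strain exposed to compound.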

[3] = NCI Yeast Anticancer Drug Screen. Data for the sgs1 mgt1 strain (AID 161);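 note: 0% = growth of cultures given vehicle only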; settings: S. cerevisiae sgs1 mgt1 strain, stronger effect = higher value
Summary of the method: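 This yeast growth screen uses a strain with defined DNA-repair lesions; compound-treated growth is compared with vehicle-treated growth.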

[4] = NCI Yeast Anticancer Drug Screen. Data for the cln2 rad14 strain (AID 165);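 note: 0% = growth equal to vehicle treated cultures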; settings: S. cerevisiae cln2 rad14 strain, stronger effect = higher value
Summary of the method: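 Relative to vehicle controls, growth inhibition of compound-treated cln2 rad14 yeast was recorded.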

[5] = NCI Yeast Anticancer Drug Screen. Data for the bub3 strain (AID 167); settings: S. cerevisiae bub3 mutant strain, stronger effect = higher value
Summary of the method: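 Growth of a checkpoint-deficient yeast mutant is measured after compound exposure. Values represent inhibition relative to vehicle.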

[6] = NCI Yeast Anticancer Drug Screen. Data for the mlh1 rad18 strain (AID 175); settings: S. cerevisiae mlh1 rad18 strain growth inhibition, stronger effect = higher value
Summary of the method: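 Test agents were incubated with a yeast strain of defined genotype (DNA damage repair defect). Inhibition of growth was derived by comparison with vehicle-exposed cultures.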

[7] = at 5.0 µM (retest, dose inferred, filed as 0.5)
[8] = at 50.0 µM (retest, dose inferred, filed as 5.0)

| Compound | growth inhibition [1, 7] | growth inhibition [1, 8] | growth inhibition ([1]; at 50.0 µM) | growth inhibition [2, 7] | growth inhibition [2, 8] | growth inhibition ([2]; at 50.0 µM) | growth inhibition [3, 7] | growth inhibition [3, 8] | growth inhibition ([3]; at 50.0 µM) | growth inhibition [4, 7] | growth inhibition [4, 8] | growth inhibition ([4]; at 50.0 µM) | growth inhibition [5, 7] | growth inhibition [5, 8] | growth inhibition ([5]; at 50.0 µM) | growth inhibition [6, 7] | growth inhibition [6, 8] | growth inhibition ([6]; at 50.0 µM) |
| --- | --- | --- | --- | --- | --- | --- | --- | --- | --- | --- | --- | --- | --- | --- | --- | --- | --- | --- |
| COC1=C(N2CC2)C(=O)C(OC)=C(N2CC2)C1=O | 95% (active) | 97% (active) | 98.3% (active) | 95% (active) | 98% (active) | 97.8% (active) | 90% (active) | 97% (active) | 98.2% (active) | 91% (active) | 98% (active) | 98.8% (active) | 49% (inactive) | 98% (active) | 97.1% (active) | 96% (active) | 98% (active) | 97.6% (active) |
| BrCc1ccc2ncccc2c1 | 5% (inactive) | 98% (active) | 98.5% (active) | 4% (inactive) | 99% (active) | 98.9% (active) | 6% (inactive) | 98% (active) | 99% (active) | 11% (inactive) | 99% (active) | 98.5% (active) | 3% (inactive) | 99% (active) | 99% (active) | 1% (inactive) | 99% (active) | 98.5% (active) |
| CC(=O)C1CCC2C3CCC4CC([N+]5(C)CCCCC5)CCC4(C)C3CCC12C (centres undefined) | 2% (inactive) | 29% (inactive) | 82.3% (active) | 17% (inactive) | 71% (active) | 79.9% (active) | 10% (inactive) | 87% (active) | 97.5% (active) | 8% (inactive) | 31% (inactive) | 81.1% (active) | 8% (inactive) | 64% (inactive) | 86.5% (active) | 18% (inactive) | 65% (inactive) | 92% (active) |
| C=C(CC(=O)O)C(=O)O (tested in a mixture with another compound) | -1% (inactive) | 0% (inactive) | -3.6% (inactive) and 99.4% (active) | 8% (inactive) | 0% (inactive) | 28% (inactive) and 99.5% (active) | -1% (inactive) | -1% (inactive) | -21.9% (inactive) and 98.8% (active) | 0% (inactive) | -2% (inactive) | 39% (inactive) and 99.6% (active) | -3% (inactive) | -4% (inactive) | -3.25% (inactive) and 99% (active) | 0% (inactive) | -1% (inactive) | 18.6% (inactive) and 99.2% (active) |
| CN(CCC(N)CC(=O)NC1C=CC(n2ccc(N)nc2=O)OC1C(=O)O)C(=N)N (centres undefined) | 48% (inactive) | 95% (active) | 91.8% (active) | 86% (active) | 98% (active) | 92.8% (active) and 93.4% (active) | 42% (inactive) | 90% (active) | 90.9% (active) | 88% (active) | 97% (active) | 90% (active) and 90.2% (active) | 68% (inactive) | 96% (active) | 91% (active) and 92% (active) | 72% (active) | 97% (active) | 90.6% (active) and 90.7% (active) |
| O=P(Nc1cccc(Cl)c1)(Oc1ccccc1)N(CCCl)CCCl (centres undefined) | 40% (inactive) | 40% (inactive) | 90.2% (active) | 30% (inactive) | 30% (inactive) | 90.2% (active) | 43% (inactive) | 43% (inactive) | 92.1% (active) | 20% (inactive) | 20% (inactive) | 89.8% (active) | 26% (inactive) | 26% (inactive) | 88.7% (active) | 21% (inactive) | 21% (inactive) | 88.2% (active) |
| C[C@@H]1CCC2[C@@H](C)[C@H](O[C@H]3O[C@@H]4O[C@@]5(C)CCC6[C@H](C)CCC([C@H]3C)[C@]64OO5)O[C@@H]3O[C@@]4(C)CCC1[C@@]23OO4 (some centres undefined) | 92% (active) | 93% (active) | 90.2% (active) | 95% (active) | 94% (active) | 91.6% (active) | 94% (active) | 95% (active) | 92% (active) | 79% (active) | 93% (active) | 89.7% (active) | 92% (active) | 94% (active) | 91.2% (active) | 93% (active) | 93% (active) | 90.8% (active) |
| CC(NCCN(C)C)C1CC2CCCCN2C1 (centres undefined) | -8% (inactive) | -30% (inactive) | 3.55% (inactive) | -8% (inactive) | -14% (inactive) | 11.9% (inactive) | -13% (inactive) | -28% (inactive) | 15.7% (inactive) | -17% (inactive) | -26% (inactive) | 41.1% (inactive) | 3% (inactive) | 1% (inactive) | 0.8% (inactive) | -3% (inactive) | 19% (inactive) | 33% (inactive) |
| O/N=C/c1ccc2c(c1)OCO2 | 91% (active) | 99% (active) | -1.6% (inactive) | 100% (active) | 100% (active) | -1.95% (inactive) | 46% (inactive) | 100% (active) | 38.3% (inactive) | 35% (inactive) | 99% (active) | -34.2% (inactive) | 98% (active) | 99% (active) | 4.25% (inactive) | 99% (active) | 99% (active) | -14.1% (inactive) |
| O=C(c1ccccc1)c1c(CC(O)c2ccccn2)n(C(=O)c2ccccc2)c2ccccc12 (centres undefined) | 6% (inactive) | 88% (active) | 77.5% (active) | -8% (inactive) | 75% (active) | 46.7% (inactive) | 5% (inactive) | 86% (active) | 82.5% (active) | 12% (inactive) | 88% (active) | 65.7% (inactive) | -10% (inactive) | 93% (active) | 74.2% (active) | 2% (inactive) | 86% (active) | 84% (active) |
| CCCCN(C)CC(C(C)=O)C(c1ccccc1)c1c(O)c2ccccc2oc1=O (centres undefined) | 32% (inactive) | 32% (inactive) | 80.4% (active) | 18% (inactive) | 18% (inactive) | 78.4% (active) | 11% (inactive) | 11% (inactive) | 82.3% (active) | 6% (inactive) | 6% (inactive) | 80.2% (active) | 15% (inactive) | 15% (inactive) | 81.5% (active) | 22% (inactive) | 22% (inactive) | 85.8% (active) |
| CC#N.FC(F)(F)C#CC(F)(F)F.FC(F)(F)C#CC(F)(F)F.FC(F)(F)C#CC(F)(F)F.[W] | 90% (active) | 99% (active) | 99.4% (active) | 83% (active) | 99% (active) | 99.5% (active) | 90% (active) | 99% (active) | 99.7% (active) | 85% (active) | 99% (active) | 99.2% (active) | 94% (active) | 99% (active) | 99.6% (active) | 95% (active) | 99% (active) | 99.3% (active) |
| CCC[CH2][Sn]([Cl])([CH2]C)[O][Sn]([Cl])([CH2]C)[CH2]CCC (centres undefined) | 88% (active) | 98% (active) | 83.5% (active) | 96% (active) | 99% (active) | 88.2% (active) | 81% (active) | 97% (active) | 89.6% (active) | 84% (active) | 97% (active) | 91.2% (active) | 84% (active) | 97% (active) | 89.2% (active) | 95% (active) | 98% (active) | 90.2% (active) |
| CCCC[CH2][Pb]([CH2]CCCC)([CH2]CCCC)[O]C(C)=O | 99% (active) | 96% (active) | 99% (active) | 99% (active) | 98% (active) | 99.2% (active) | 100% (active) | 99% (active) | 98.8% (active) | 99% (active) | 95% (active) | 98% (active) | 100% (active) | 97% (active) | 98% (active) | 99% (active) | 93% (active) | 98.5% (active) |
| CC1(C)CC(=O)C([Se]C2=C(O)CC(C)(C)CC2=O)=C(O)C1 | 96% (active) | 99% (active) | 99.6% (active) | 91% (active) | 99% (active) | 99.8% (active) | 86% (active) | 99% (active) | 99.8% (active) | 35% (inactive) | 99% (active) | 99.4% (active) | 40% (inactive) | 99% (active) | 99.6% (active) | 94% (active) | 99% (active) | 99.3% (active) |
| COC1=CC2=CCC3C(CCC4(C)C3CCC4(C)OC(C)=O)C2(C)CC1 (centres undefined) | -2% (inactive) | 66% (inactive) | 51.4% (inactive) | 2% (inactive) | 43% (inactive) | 36.5% (inactive) | 0% (inactive) | 82% (active) | 56.4% (inactive) | 0% (inactive) | 35% (inactive) | 30.6% (inactive) | -12% (inactive) | 24% (inactive) | 76.6% (active) | -2% (inactive) | 76% (active) | 55.5% (inactive) |
| N#CC(Nc1c(N)nc(-c2ccccc2)nc1N)c1ccc(N(CCCl)CCCl)cc1 (centres undefined) | 4% (inactive) | 45% (inactive) | 57.5% (inactive) | -18% (inactive) | 26% (inactive) | 66% (inactive) | 2% (inactive) | 43% (inactive) | 59.8% (inactive) | -10% (inactive) | 9% (inactive) | 53.1% (inactive) | -4% (inactive) | -4% (inactive) | 0.75% (inactive) | 27% (inactive) | 90% (active) | 55.6% (inactive) |
| CN(C)CC1CC2C3CC=C4CC(O)CCC4(C)C3CCC2(C)C1=O (centres undefined) | -9% (inactive) | 78% (active) | 88% (active) | -1% (inactive) | 85% (active) | 37.4% (inactive) | -5% (inactive) | 86% (active) | 92.2% (active) | 4% (inactive) | 64% (inactive) | 29.1% (inactive) | -23% (inactive) | 90% (active) | 79% (active) | -12% (inactive) | 91% (active) | 92.5% (active) |
